High-throughput results from PubChem BioAssay.
CYP2C19 inh = inhibitors of human CYP2C19; 96,000 tested, 21% active; CYP2C19 Supersomes, luciferin-H EGE luminescence, 30 min; AID 778; inhibition, % at 5 µM; P33261;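 active means CYP2C19 inhibition above a set limit at 5 µM in the primary screen, cut at about 50% in these data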;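 further: plate controls were negative control wells for no effect and 2.5 mM tranylcypromine positive control for full effect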
Target sequence (P33261 whole entry, looked up): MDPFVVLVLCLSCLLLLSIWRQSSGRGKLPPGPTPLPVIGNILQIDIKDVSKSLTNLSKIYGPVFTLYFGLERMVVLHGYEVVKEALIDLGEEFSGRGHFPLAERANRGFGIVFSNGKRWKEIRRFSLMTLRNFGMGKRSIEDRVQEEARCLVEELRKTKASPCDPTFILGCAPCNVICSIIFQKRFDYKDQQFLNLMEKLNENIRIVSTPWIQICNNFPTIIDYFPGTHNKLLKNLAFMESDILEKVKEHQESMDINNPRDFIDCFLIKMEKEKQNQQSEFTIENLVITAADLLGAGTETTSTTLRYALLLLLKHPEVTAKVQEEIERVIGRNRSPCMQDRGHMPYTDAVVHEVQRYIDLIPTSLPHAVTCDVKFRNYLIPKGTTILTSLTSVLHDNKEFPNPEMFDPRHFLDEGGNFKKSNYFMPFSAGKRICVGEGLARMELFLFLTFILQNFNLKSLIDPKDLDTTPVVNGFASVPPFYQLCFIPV
CYP2C9 activ = CYP2C9 (human) activation; P11712; recombinant CYP2C9, luciferin-H conversion, luminescence; hits give high values; factor 1 = untreated enzyme, 0 = blocked; activation factor at 5 µM; 96,000 tested, 1.4% active; AID 1024;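 active means activation factor of 2 or more for CYP2C9 at a 5 µM dose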;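 further: 0 = sulfaphenazole-blocked wells and 1 = vehicle-only wells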
CYP2C19 act = increases human CYP2C19 enzyme activity | recombinant CYP2C19, luciferin-H EGE luminescence; hits give high values; 0 = fully inhibited enzyme, 1 = untreated enzyme | activation factor at 5 µM | 96,000 tested, under 10 active;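 active means activation factor of at least 2 at 5 µM in the primary screen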;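 further: 0 = wells with 2.5 mM tranylcypromine and 1 = vehicle-only wells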
Measles CPE = protection of cells from measles virus. Measles virus-infected cells, CPE protection, absorbance. protection (pct of control), % at 4 µM. 140,000 tested, 1.5% active. AID 841; in the data active means protection mostly above about 24%, no sharp cut-off; inactive means mostly below about 26%
CYP2C9 inh = inhibitors of human CYP2C9; CYP2C9 Supersomes, luciferin-H conversion, luminescence; inhibition, % at 5 µM; 96,000 tested, 20% active; AID 777;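 active means blocking of liver enzyme CYP2C9 beyond about 50% at 5 µM, limit read from the data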
Numbers without * were called inactive; / = not tested or not shown. The list is not random: actives were taken first. Their share in the collection is about 22%.

SMILES | CYP2C19 inh | CYP2C9 activ | CYP2C19 act | Measles CPE | CYP2C9 inh
CC(C)(C)C1=C(C#N)C(c2ccc3c(c2)OCO3)C(C#N)=C(N)O1 (configuration not stated) | 88.6* | 0.1 | 0.1 | 2.6 | 89.7*
CCCCCC(=O)Nc1nc(C)c(-c2csc(Nc3cc(OC)ccc3OC)n2)s1 | 18.8 | 0.4 | 0.8 | 1.8 | 55.1*
CCOC(=O)C1=C(c2ccccc2)OC(N)=C(C#N)C1C1CCCCC1 (configuration not stated) | 18.4 | 0.6 | 0.8 | 2.6 | 37.0
COCCNC(=O)c1ccccc1NS(=O)(=O)c1ccc(Br)s1 | 72.4* | 0.1 | 0.3 | 14.2 | 90.9*
O=C(CN1C(=O)COc2ccccc21)c1ccc(Cl)cc1 | 98.1* | 0.1 | 0 | 3.7 | 86.3*
CC1CCCCC1NC(=O)c1ccc2c(c1)[nH]c(=O)n2C1CCCC1 (configuration not stated) | 43.0 | 0.2 | 0.6 | 22.0 | 76.2*
O=C(c1ccc(N2CCCC2=O)cc1)N1CCN(c2ccccc2)CC1 | 19.8 | 0.6 | 0.8 | 14.3 | 40.3
O=C(CSc1nc(N2CCCCC2)nc(N2CCCCC2)n1)c1ccccc1 | 47.4 | 0.2 | 0.5 | 4.8 | 78.8*
CN(CC(=O)N1CCN(c2ccc(F)cc2)CC1)S(=O)(=O)c1ccc(F)cc1 | 18.4 | 1 | 0.8 | 3.6 | -1.8
O=C(CSc1nnc(CNc2ccc(F)cc2)o1)N1CCCc2ccccc21 | 28.1 | 0.8 | 0.7 | 3.1 | 20.1
CCn1c(C)nc2cc(C(=O)N/N=C/c3ccc(OC)c(O)c3)ccc21 | / | / | / | 10.1 | /
O=C(CSc1nc2ccccc2c(=O)n1CC1CCCO1)NCC1CCCO1 (configuration not stated) | 9.5 | 0.9 | 0.9 | 4.7 | 12.7
COCCn1nnnc1C(c1ccc(OC)c(OC)c1)N1CCc2ccccc21 (configuration not stated) | 74.2* | 0.3 | 0.3 | 14.7 | 68.7*
CC1=C(C(=O)Nc2ccc([N+](=O)[O-])cc2)C(c2cccc(C(F)(F)F)c2)NC(=S)N1c1ccccc1 (configuration not stated) | 14.7 | 0.1 | 0.9 | 5.5 | 89.2*
CCCCCCN=C(C)C1=C(O)C(C(=O)OC)C(C)(C)CC1=O (configuration not stated) | 45.5 | 0.8 | 0.5 | 5.0 | 24.2
Cc1c(C(=O)NCC2CCCO2)sc2nc(-c3ccc(F)cc3)cn12 (configuration not stated) | -2.4 | 0.4 | 1 | 4.2 | 55.1*
Cc1ccc(SCC(=O)N2CC(C)OC(C)C2)cc1 (configuration not stated) | 68.7* | 0.7 | 0.3 | 8.9 | 29.6
CCn1c(/C=C2\C(=O)Nc3ccccc32)nc2ccccc2c1=O | / | / | / | 54.0 | /
COc1ccc(OC)c(N(CC(=O)N2CCC(C)CC2)S(=O)(=O)c2ccccc2)c1 | 34.0 | 0.5 | 0.7 | 9.0 | 52.1*
COc1ccc(/C=C(/NC(=O)c2ccc(OC)cc2)C(=O)NCCc2c[nH]c3ccccc23)cc1 | / | / | / | 3.6 | /
Cc1cc(C)c2c(N)c(C(=O)N3CCN(c4ncccn4)CC3)sc2n1 | 50.1* | 0.6 | 0.5 | 2.6 | 41.6
CCc1ccc2c(c1)/C(=N/N(C)C(=S)NC)C(=O)N2 | 51.6* | 0.9 | 0.5 | 21.2 | 10.8
N#CC1=C(SCC(=O)Nc2ccccc2)NC(=O)CC1c1ccco1 (configuration not stated) | / | / | / | 6.9 | /
CCCOC(=O)Nc1cccc(C(C)=O)c1 | / | / | / | 4.9 | /
O=C(C1CC(c2ccc(F)cc2)=NO1)N1CCCc2ccccc21 (configuration not stated) | 52.1* | 2.4* | 0.5 | 2.3 | -137.6
SMILES | CYP2C19 inh | CYP2C9 activ | CYP2C19 act | Measles CPE | CYP2C9 inh
C#CCn1c(=NC(=O)c2ccc(Cl)s2)sc2cccc(OC)c21 | 23.5 | 1.4 | 0.8 | 21.7 | -36.6
Cc1noc(C)c1COc1ccc(C(=O)OCc2nnc(-c3ccc(Cl)cc3)o2)cc1 | 78.7* | 0 | 0.2 | 5.4 | 95.1*
COc1ccc(CN2CCC(=O)NC2=O)cc1 | 43.8 | 1 | 0.6 | 11.0 | -1.8
COc1ccc(S(=O)(=O)N2CCCCC2)cc1 | 28.0 | 1.4 | 0.7 | 13.4 | -40.6
CCCc1nnc(NC(=O)CC(=O)Nc2ccccc2C(=O)O)s1 | 15.5 | 1.1 | 0.8 | 9.3 | -12.1
Cn1c(N2CCN(C(=O)Nc3ccc(F)cc3)CC2)nc2ccccc21 | / | / | / | 4.5 | /
N#CCCSc1ncnc2c1oc1ccccc12 | 10.3 | 0.8 | 0.9 | 24.4 | 17.0
COc1cc(OC)c(C2=NOC(C(=O)N3CCc4ccccc4C3)C2)cc1Cl (configuration not stated) | 58.7* | 2.1* | 0.4 | 4.7 | -113.1
CC(C)Cn1c(SCc2nnc(-c3cccs3)o2)nc(O)cc1=O | 24.5 | 0.3 | 0.8 | 18.5 | 74.8*
Cc1cc(NS(=O)(=O)c2ccc(-c3ccccc3)cc2)no1 | 13.3 | 0.1 | 0.9 | 5.0 | 87.9*
COCCn1c(SCC(=O)N2CCCc3ccccc32)nc2ccccc2c1=O | 96.4* | 0 | 0 | 1.5 | 96.4*
COc1ccc(-c2n[nH]c(=S)n2-c2ccc3c(c2)OCCO3)cc1 | / | / | / | 14.8 | /
O=C(C1CCN(c2nnc(-n3cccc3)s2)CC1)N1CCN(Cc2ccc3c(c2)OCO3)CC1 | 24.7 | 1 | 0.8 | 11.1 | 1.5
CCn1c2ccccc2c2cc(N=C3SC(CC(=O)Nc4ccccc4OC)C(=O)N3C)ccc21 (configuration not stated) | 37.5 | 0.1 | 0.6 | 21.7 | 87.1*
O=C1OCCC1Sc1nnc(-c2ccc(Br)cc2)o1 (configuration not stated) | 62.1* | 1 | 0.4 | 17.6 | 4.7
COC(=O)c1ccc2c(=O)n(Cc3ccco3)c(SCC(=O)Nc3ccccc3Cl)nc2c1 | 34.9 | 0.1 | 0.7 | 1.7 | 87.5*
O=C(NC1CCCCC1)c1ccc(Cn2cc(Br)cn2)o1 | 62.2* | 0.7 | 0.4 | 19.0 | 33.9
COC(=O)c1ccc(OC)c(CSc2nnc(COc3ccc(Cl)cc3)o2)c1 | 75.9* | 0.1 | 0.2 | 8.8 | 88.0*
CCOc1ccc2c(CC)cc(=O)oc2c1OCC | / | / | / | 7.2 | /
Fc1ccc(C2CC(c3ccc(F)cc3)n3ncnc3N2)cc1 (configuration not stated) | 96.7* | 0.3 | 0 | 22.6 | 68.6*
COc1ccc(S(=O)(=O)N2CCN(CCC(=O)Nc3ccccc3F)CC2)cc1 | 87.0* | 0.1 | 0.1 | 11.9 | 94.5*
O=C(c1ccccc1)c1ncc(C(F)(F)F)cc1Cl | 64.7* | 1.1 | 0.4 | 11.7 | -9.1
Clc1ccccc1CSc1nnc(/C=C/c2ccccc2)o1 | 0.5 | 1 | 1 | 3.6 | 2.8
N#C/C(=C\c1ccc([N+](=O)[O-])cc1)C(=O)Nc1ccccc1O | / | / | / | 12.8 | /
COc1cc(C(=O)OC(C)C(=O)N2CCc3ccccc3C2)ccc1OCC(=O)N1CCOCC1 (configuration not stated) | 17.4 | 0.5 | 0.8 | 11.6 | 46.2
O=C(Cc1ccccc1)N1CCC(c2nc3ccccc3[nH]2)CC1 | 20.1 | 0.7 | 0.8 | 8.0 | 31.5
